Screens: PubChem BioAssay, National Center for Advancing Translational Sciences (NCATS)
Hits are enriched below; roughly 19% of the tested compounds scored in any of these assays.
Pf growth 96h: P. falciparum growth inhibition at 96 hours; P. falciparum luciferase reporter growth, 96 h; Potency, µM (series often up to 28.7 µM), for inactives: top-dose activity change, negative = inhibition, usual class: inhibitors; 320,000 compounds, 6.9% hits; further: potency means the concentration at half of the fitted maximal effect; on the % scale 0 is the no-effect control and ±100 the full control effect
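Infected RBCs, 2% Hct / 0.05% parasitemia final; luciferase-reporter P. falciparum; cpd 96 h, 37 C, 5% CO2; luciferase detection reagent; luminescence.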
Shiga toxin inh: inhibitors of Shiga toxin in Vero cells; Vero cells, Shiga toxin protein synthesis inhibition reporter; 290,000 compounds, 9.2% hits; inhibition, % at 38.7 µM; in the data active means inhibition mostly above about 28%, no sharp cut-off; inactive means mostly below about 43%; further: 0% is about no effect
LASV entry inh: Lassa virus entry inhibition. Lassa virus pseudotype entry inhibition, cell reporter. Potency, µM (doses to about 37.9 µM), inactives show top-dose activity change, negative = inhibition, usual class: inhibitors. 300,000 compounds, 1.2% hits. AID 540256; calls by dose curve; tested in HEK293 cells; further: potency means the concentration at half of the fitted maximal effect; on the % scale 0 is the no-effect control and ±100 the full control effect; nearly all actives have a fitted effect of over 50% in size
CHX counter: affects cycloheximide protein synthesis inhibition readout, counter-screen. cell reporter, cycloheximide protein synthesis inhibition counterscreen. max response, %. 300,000 compounds, 12% hits. AID 2314; in the data active means max response mostly above about 13%, no sharp cut-off; inactive means mostly below about 14%; further: read at 38.3 µM for the half of the compounds with a filed dose; 0% is about no effect
Pf growth 48h: inhibits P. falciparum growth in the first generation, 48 h; AID 504832; P. falciparum luciferase growth in erythrocytes, 48 h; 310,000 compounds, 5.9% hits; Potency, µM (highest dose often 28.7 µM), for the others: top-dose activity change, negative = inhibition, usual class: inhibitors; further: potency means the concentration at half of the fitted maximal effect; on the % scale 0 is the no-effect control and ±100 the full control effect
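Luciferase-expressing P. falciparum in infected erythrocytes (2% hematocrit, 0.1% parasitemia final) in RPMI 1640/0.5% Albumax were exposed to compound for 48 hours at 37 C, 5% CO2; growth read as luminescence.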
MARV entry inh: blocks Marburg virus binding to or entry into cells | Marburg virus pseudotyped entry inhibition, cell reporter | Potency, µM (series often up to 37.8 µM), for the others: at the highest dose activity change, negative = inhibition, usual class: inhibitors | 300,000 compounds, 1.8% hits | AID 540276; calls by dose curve; tested in HEK293 cells; further: potency means the concentration at half of the fitted maximal effect; on the % scale 0 is the no-effect control and ±100 the full control effect
* marks the source's active call; other numbers are inactive results; ? = inconclusive; / = no result given; [ ] = remark or other dose. Unless noted, the call rests on the fitted dose curve; in most records, active means well fitted inhibition curve with a large enough effect; inconclusive means small, poorly fitted or top-dose-only effect, or another doubt; inactive means no such curve, though single readings can be large or run the other way.

SMILES	Pf growth 96h	Shiga toxin inh	LASV entry inh	CHX counter	Pf growth 48h	MARV entry inh
Cc1nc2c(ccc3nc(NC(=O)c4ccc5c(c4)OCCO5)sc32)s1	?	42.7	-23.5%	45.0*	80.7%	?
O=C(CN(C(=O)c1csnn1)c1ccc(Cl)cc1)NCCc1ccccc1	?	20.1	0.2%	-2.9	13.1µM*	7.3%[46.1 µM]
O=C(C1CCCN(c2nnc(-n3cccc3)s2)C1)N1CCN(c2ccccc2)CC1 (stereo not drawn)	?	2.6	/	5.7	/	1.1%
O=C(N/N=C1\C(=O)c2cccc3cccc1c23)c1ccc(O)cc1	?	36.8	-24.6%	3.9	6.6%	?
CCC1CN(C(=O)C2CCN(S(=O)(=O)c3c(C)noc3/C=C/c3ccccc3F)CC2)c2cc(C)ccc2O1 (stereo not drawn)	/	/	-3.3%[46.1 µM]	/	/	/
COc1cccc2cc(-c3nc(Nc4cccc(C)c4C)sc3C)c(=O)oc12	/	/	1.2%[46.1 µM]	/	/	/
Cc1ccc(NC(=O)CN2CCOCC2)c(Br)c1	?	/	23.3%[46.1 µM]	22.6*	49.3%	1.7%[46.1 µM]
O=c1ccc(-c2ccc(S(=O)(=O)NCc3cccc(Br)c3)s2)n[nH]1	-6.2%	-8.4	/	-2.4	?	/
Cc1[nH]c2ccccc2c1/C=C(\C#N)C(=O)NCC1CCCO1 (stereo not drawn)	21.8%	16.0	-25.1%	18.3*	-9.9%	5.9%
CC(C)Cc1nc(N2CCCCC2)c(C#N)c2c1CCC2	10.4µM*	0.2	6.1%	0.5	40.0%	-16.3%
COc1ccc(CNC(=O)CN2C(=O)C3CCCN3c3ncc(Cl)cc32)cc1 (stereo not drawn)	/	-6.4	-18.2%	-1.6	?	-5.8%
CCOC(=O)c1sc(N2C(=O)C(O)=C(C(=O)c3ccc(C)o3)C2c2cccc([N+](=O)[O-])c2)nc1C (stereo not drawn)	14.7µM*	-6.6	/	1.9	30.6%	/
CCCC(c1nnnn1C(C)(C)C)N1CCN(C(=O)c2ccco2)CC1 (stereo not drawn)	-14.4%	-11.4	7.2%[46.1 µM]	6.0	-2.6%	12.5%[46.1 µM]
O=C(O)c1[nH]c2ccccc2c1CC(=O)N1CCOCC1	?	1.4	-3.2%	2.1	42.4%	5.8%
Cc1ccc(-c2cnc(NC(=O)CCC(=O)N3CCCCC3)n2C)cc1	11.7µM*	32.4	-17.4%	8.2	55.1%	13.9%
COC(=O)C1=C(C)NC(=O)NC1c1ccc(N2CCC(c3ccccc3)=N2)cc1 (stereo not drawn)	?	-0.8	-10.7%	-1.1	?	?
Cc1ccc2nc(Nc3ccc(C)c(C)c3)c3nncn3c2c1	1.5%	27.9*	/	11.8	?	-7.7%
CCOC(=O)/C(C#N)=C/c1cc(C)n(-c2ccc(C)cc2)c1C	-9.5%	31.4	?	18.5*	/	?
CCOc1ccc(C(=O)/C=C/c2ccc(OC)c(OC)c2)cc1	?	25.9	?	1.2	?	?
Cc1ccc(C(C(=O)NCC2CCCO2)N(C(=O)c2snc(C(N)=O)c2N)c2ccc3c(c2)OCCO3)cc1 (stereo not drawn)	-3.8%	-3.9	6.31µM*	-2.5	10.4µM*	?
CN(Cc1ccccc1)Cc1nc2c(c(=O)n(C)c(=O)n2C)n1Cc1ccc(F)cc1	11.7µM*	-12.5	-28.3%	-0.7	11.7µM*	-8.1%
Cc1ccc(C(C(=O)NC2CCCCC2)N(Cc2ccccc2)C(=O)Cc2c[nH]c3ccccc23)o1 (stereo not drawn)	?	-12.0	?	-1.6	?	?
COc1ccccc1N1CCN(C(=O)C(C)N(c2ccc(C)c(C)c2)S(C)(=O)=O)CC1 (stereo not drawn)	11.7µM*	-3.5	-17.7%	-3.7	?	-27.6%
O=C(CCOc1ccccc1)Nc1cccc([N+](=O)[O-])c1	1.4%	50.2*	9.6%[46.1 µM]	20.2*	38.5%	18.5%[46.1 µM]
NS(=O)(=O)c1ccc(Nc2nc3ccccc3nc2NS(=O)(=O)c2cccc([N+](=O)[O-])c2)cc1	0.7%	5.0	12.7%	6.8	-15.6%	2.3%[46.1 µM]
SMILES	Pf growth 96h	Shiga toxin inh	LASV entry inh	CHX counter	Pf growth 48h	MARV entry inh
COCCn1c(SCC(=O)NC2CCCC2)nc2ccccc2c1=O	-15.9%	/	3.7%	/	16.8%	11.2%
COc1cc(Br)c(C(C)NC(=O)c2ccccc2)cc1OC (stereo not drawn)	11.7µM*	7.3	17.0%	0.9	13.1µM*	-21.1%
CCc1ccccc1OCC(=O)NC1CCCC1	/	-6.3	3.0%	0.4	-10.1%	-20.1%
CN1CCN(C(=O)N2c3ccccc3C=Cc3ccccc32)CC1	?	58.9	?	5.2	-15.0%	10µM*
CC(C)N1C(=O)C(Cc2nc3ccccc3c(=O)n2-c2ccccc2)c2ccccc21 (stereo not drawn)	9.28µM*	-8.2	?	-2.7	9.28µM*	-1.6%
CCC(C)Sc1nc2c(c(=O)[nH]c(=O)n2C)n1CC(O)COc1ccccc1C (stereo not drawn)	?	-2.5	?	-3.4	?	?
CCCCCCSc1cc(-c2nc3ccc(Cl)cn3c2NCCCC)ccc1OC	-5.8%	/	/	/	?	/
Cc1c(Cl)cccc1Nc1nc(N)nc(CSc2nc3ccccc3s2)n1	?	-6.0	?	0.5	1.4%	?
Cn1cnnc1SCC(=O)NCCC1=CCCCC1	/	/	25.8%	/	/	?
CNC(=S)N(Cc1cc2ccc(OC)cc2[nH]c1=O)CC1CCCO1 (stereo not drawn)	13.1µM*	8.6	-2.6%	-3.5	-22.6%	?
Cc1ccc2c(c1)C1CN(C)CCC1N2S(=O)(=O)c1ccccc1 (stereo not drawn)	?	-3.4	17.5%	-1.0	?	?
COc1ccc(C)cc1Nc1n[n+](C)c(-c2ccc(O)cc2O)s1	?	-8.0	/	2.7	?	/
COCC(=O)Nc1ccc(S(=O)(=O)N2CCCC2)cc1	39.8%	-0.9	-5.1%	1.8	-31.6%[0.00184 µM]	?
CCC(C)(C)NC(=O)c1ccc2c(c1)S(=O)(=O)c1ccccc1C2=O	-25.2%	-0.5	6.8%	6.9	?	?
Cc1ccccc1-c1nc2sc3c(c2c(=O)n1N)CCCC3	4.65µM*	74.7*	?	42.8*	/	?
COc1ccc(CCc2nnc(CCC(=O)NCc3cnc4ccccn34)o2)cc1	10.4µM*	17.5	/	-1.3	8.2%	/
CC1Cc2nc(SCC(=O)NCC3CCCO3)n(-c3ccc(F)cc3)c(=O)c2S1 (stereo not drawn)	3.7µM*	-2.5	-3.8%	-3.4	8.28µM*	1.6%
O=c1c2oc3ccccc3c2ncn1Cc1ccccc1F	?	32.6	1.7%	29.5*	?	11.9%
NC(=O)c1nsc(C(=O)N(c2ccccc2F)C(C(=O)NCc2ccc(F)cc2)c2ccc(O)cc2)c1N (stereo not drawn)	-19.6%	-4.7	?	-1.5	?	?
CCc1ccc(N(C2C=CS(=O)(=O)C2)S(=O)(=O)c2ccccc2)cc1 (stereo not drawn)	0.1%	12.6	-14.5%	-0.9	?	-20.9%
COc1cccc(C(=O)/C=C/c2ccc(OCC#N)c(OC)c2)c1	?	15.8*	?	39.5*	-25.6%	14.6µM*
CN1/C(=C\C=Nc2ccc3ccccc3c2)C(C)(C)c2ccccc21	49.0%	53.1	/	46.8*	19.0%	/
O=C(COC(=O)/C=C/c1ccc2c(c1)OCO2)Nc1ccccc1	14.2%	92.6*	-9.0%	40.4*	25.0%	29.7%[46.1 µM]
O=c1[nH]c2ccccc2c(=O)n1CCCO	41.1%	-10.2	-8.2%	-2.2	/	?
CSCCC1NC2(C(=O)Nc3c(Cl)cccc32)[C@@H]2C(=O)N(C3CCCC3)C(=O)[C@H]12 (stereo partly drawn)	10.4µM*	12.4	12.6%	-3.5	?	-25.2%
